PREPL inhibitor: inhibitors of human prolyl oligopeptidase-like enzyme PREPL | Q4J6C6 | recombinant PREPL, fluorescence polarization activity-based probe | inhibition, % at 5.96 µM | 320,000 compounds, 0.68% hits | AID 2751
GSTO1 inh: counter-screen for RBBP9 inhibitors: inhibitors of human GSTO1 | recombinant GSTO1, activity-based probe fluorescence polarization | P78417 | inhibition, % at 5.96 µM | 300,000 compounds, 1.1% hits;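 active = inhibition above the campaign mean inhibition plus 3 SD, cut at about 35% in these data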
Fam108B counter: Fam108B inhibition, counter-screen for RBBP9 inhibitors | recombinant Fam108B, FP-Rh probe fluorescence polarization | inhibition, % at 9.51 µM | 300,000 compounds, 0.33% hits | AID 1947;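 active = inhibition above the screen mean inhibition plus 3 SD, computed separately per campaign, cut at about 18% in these data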;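 also: inhibitors lower polarization as less probe binds the enzyme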
PME-1 inh: blocks human protein phosphatase methylesterase 1; recombinant PME-1, FP-Rh probe fluorescence polarization; Q9Y570; 320,000 compounds, 0.53% hits; inhibition, % at 5.9 µM;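 active = inhibition above the campaign mean of all compounds plus 3 SD, cut at about 26% in these data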;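 also: competitive labeling of PME-1 active site by serine hydrolase directed probe; inhibitors block probe labeling so polarization falls and inhibition rises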
Target sequence (Q9Y570 whole entry, looked up): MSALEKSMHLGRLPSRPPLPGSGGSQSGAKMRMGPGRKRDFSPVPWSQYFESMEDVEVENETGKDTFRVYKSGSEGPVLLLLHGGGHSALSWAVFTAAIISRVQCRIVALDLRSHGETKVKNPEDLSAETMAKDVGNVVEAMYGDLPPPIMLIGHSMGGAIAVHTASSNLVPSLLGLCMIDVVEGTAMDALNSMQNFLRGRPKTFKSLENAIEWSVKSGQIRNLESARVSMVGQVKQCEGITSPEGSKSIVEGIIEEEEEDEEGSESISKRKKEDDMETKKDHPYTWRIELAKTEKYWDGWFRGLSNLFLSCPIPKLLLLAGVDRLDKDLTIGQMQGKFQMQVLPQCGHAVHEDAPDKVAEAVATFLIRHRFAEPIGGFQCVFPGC
LYPLA1 counter: blocks human lysophospholipase 1, a PME1 counter-screen; 320,000 compounds, 0.16% hits; recombinant LYPLA1, FP-Rh probe fluorescence polarization; inhibition, % at 5.9 µM; O75608;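 active = inhibition above the mean of all tested compounds plus 3 SD, set per campaign, cut at about 14% in these data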;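 also: inhibitors block serine hydrolase probe labeling of LYPLA1 so polarization falls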
Target sequence (O75608 whole entry, looked up): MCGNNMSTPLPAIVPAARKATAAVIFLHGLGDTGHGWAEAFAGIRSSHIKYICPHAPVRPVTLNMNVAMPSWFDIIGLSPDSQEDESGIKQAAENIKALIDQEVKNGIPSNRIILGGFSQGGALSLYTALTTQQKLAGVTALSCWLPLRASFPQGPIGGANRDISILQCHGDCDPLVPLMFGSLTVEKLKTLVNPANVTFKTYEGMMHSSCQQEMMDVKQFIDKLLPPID
LYPLA2 inh: blocks human lysophospholipase 2, a PME1 counter-screen. 320,000 compounds, 0.38% hits. O95372. inhibition, % at 5.9 µM. recombinant LYPLA2, FP-Rh probe fluorescence polarization;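 active = inhibition above the screen-wide mean plus 3 SD, limit set per campaign, cut at about 26% in these data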
GSTO1 inh conf: confirmation of human GSTO1 inhibitors. recombinant GSTO1, probe fluorescence polarization. shares compounds with GSTO1 inh. inhibition, % at 5.96 µM. AID 2176. 2,400 compounds, 54% hits;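 active = inhibition above the primary screen's cutoff, its mean inhibition plus 3 SD, cut at about 35% in these data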;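 also: loss of polarization as inhibitors block binding of rhodamine sulfonate ester activity probe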
LYPLA1 confirm: LYPLA1 (human) inhibition, confirmation counter-screen | recombinant LYPLA1, FP-Rh probe fluorescence polarization | 480 compounds, 69% hits | inhibition, % at 5.9 µM | shares compounds with LYPLA1 counter;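 active = mean inhibition across replicates above the hit cutoff set in the primary screen, cut at about 15% in these data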;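 also: loss of FP-Rh probe labeling of LYPLA1 seen as lower polarization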
LYPLA2 conf: counter-screen for PME1 inhibitors: confirmation of human LYPLA2 inhibitors | shares compounds with LYPLA2 inh | recombinant LYPLA2, FP-Rh probe fluorescence polarization | inhibition, % at 5.9 µM | 1,100 compounds, 72% hits;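 active = mean inhibition across replicates above the hit cutoff set in the primary screen, cut at about 26% in these data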;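 also: blocked labeling of the enzyme by serine hydrolase FP-Rh probe lowers polarization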
PREPL inh cf: confirmation of human PREPL enzyme inhibitors; inhibition, % at 5.96 µM; recombinant PREPL, fluorescence polarization activity probe; shares compounds with PREPL inhibitor; 2,000 compounds, 67% hits
A number is an active result; 0 = inactive; - = no result shown. Sampled rows, rich in hits. Any-hit rate of the full collection: about 2%. Rule as the data show it, unless noted: active = inhibition above about 43%; inactive = the rest.

SMILES	PREPL inhibitor	GSTO1 inh	Fam108B counter	PME-1 inh	LYPLA1 counter	LYPLA2 inh	GSTO1 inh conf	PREPL inh cf	others
COc1cc(NCCCCCCCN)c2ncccc2c1	55	46	0	0	0	0	60	0
C=CCN1C=C2C(=O)C(C)(OC(=O)CCC(=O)OC)C(=O)C(Br)=C2C=C1c1ccc(OC)cc1 (centres undefined)	74	61	0	0	0	0	69	58
Nc1c(C(=O)NCc2ccc3c(c2)OCO3)c2nc3ccccc3nc2n1CCCN1CCOCC1	52	50	0	0	0	0	0	54
CC(=O)NC1=C(Nc2ccc(N(C)C)cc2)C(=O)c2ccccc2C1=O	49	46	0	0	0	0	0	0
CC1(OC(=O)C2CCCC2)C(=O)C=C2C=C(c3ccsc3)N(CC3CC3)C=C2C1=O (centres undefined)	43	40	0	0	0	0	0	0
CCOC(=O)CN1C(=O)C(=O)N(Cc2ccccc2F)C1=O	0	0	0	0	0	0	-	-
COc1ccc(CCNC(=O)c2cc([N+](=O)[O-])ccc2N2CCOCC2)cc1	0	0	0	0	0	0	-	-
CCCCC(=Nc1ccc(N)cc1)C1=C(O)C(C(=O)OC)C(C)(C)CC1=O (centres undefined)	0	86	0	41	23	28	0	-	LYPLA1 confirm=0;LYPLA2 conf=0
Cc1ccc(N(Cc2ccccc2)C(=O)c2cc(S(=O)(=O)N3CCOCC3)ccc2F)cc1	0	-	-	0	0	0	-	-
CC1=NN(c2ccc(C(=O)O)cc2)C(=O)/C1=C\c1ccc(OC(=O)c2cccs2)cc1	45	55	0	0	0	0	0	62
COc1cccc(CCN2CCC(CNS(=O)(=O)c3cc(-c4cc(C)no4)ccc3OC)CC2)c1	0	0	0	0	0	0	-	-
CC(=O)Oc1ccc(N(c2ccccc2)S(=O)(=O)c2ccc(C)cc2)cc1	0	0	0	0	0	0	-	-
COCCN1C=C2C(=O)C(C)(OC(=O)CCC(=O)OC)C(=O)C(Br)=C2C=C1c1ccc(OC)cc1 (centres undefined)	64	55	0	0	0	0	61	0
Cc1ccc(-c2csc(NC(=O)c3cccc([N+](=O)[O-])c3)n2)cc1	0	0	0	0	0	0	-	-
CC1(C)NC(=O)N(c2ccc([N+](=O)[O-])c(C(F)(F)F)c2)C1=O	0	0	0	0	0	0	-	-
Nc1c(C(=O)NCc2ccco2)c2nc3ccccc3nc2n1CCc1ccc(F)cc1	53	75	0	0	0	0	58	0
Cc1nnsc1C(=O)NC1CCCc2c1cnn2-c1ccccc1F (centres undefined)	0	0	0	0	0	0	-	-
O=C(O)/C=C\C(=O)Nc1ccc(N2CCN(c3ccc(F)cc3)CC2)cc1	51	58	0	0	0	0	0	0
CC(C)NC(=O)N(C)C[C@H]1Oc2ccc(NC(=O)Nc3ccccc3)cc2C(=O)N([C@@H](C)CO)C[C@@H]1C	0	-	-	-	-	-	-	-
O=C(O)/C=C\C(=O)Nc1ccc(N2CCN(c3ccc(Cl)cc3)CC2)cc1	48	59	0	0	0	0	0	0
CNc1c(NS(=O)(=O)c2ccc(C3CCCCC3)cc2)c(=O)oc2ccccc12	0	0	0	0	0	0	-	-
N#Cc1ccc2[nH]c(CO)c(-c3ccccc3)c2c1	0	0	0	0	0	0	-	-
Cc1cc([N+](=O)[O-])cc2c1NC(=O)C2(O)N1CCCCCC1 (centres undefined)	0	0	0	0	0	0	-	-
O=C(C1=C[C@H](c2ccc3c(c2)OCO3)C[C@H](OCCCCO)O1)N1CCN(Cc2ccc3c(c2)OCO3)CC1	0	0	0	0	0	0	-	-
COc1cc(NC(C)CCCN)c2ncccc2c1 (centres undefined)	57	47	0	0	0	0	0	0
SMILES	PREPL inhibitor	GSTO1 inh	Fam108B counter	PME-1 inh	LYPLA1 counter	LYPLA2 inh	GSTO1 inh conf	PREPL inh cf	others
CCC(=Nc1ccc(N)cc1)C1=C(O)C(C(=O)OC)C(C)(C)CC1=O (centres undefined)	0	85	0	26	21	0	0	-	LYPLA1 confirm=0
C/C(=N\S(=O)(=O)c1ccc(C)cc1)NC(=S)Nc1ccccc1	0	0	0	0	0	0	-	-
Cc1nn(C(C)C(=O)NC(C)CCc2ccccc2)c(=O)c2cc3occc3n12 (centres undefined)	0	0	0	0	0	0	-	-
Cc1ccc(NC(=O)CN(C)C(=O)COC(=O)CCS(=O)(=O)c2ccc(C)cc2)cc1	0	0	0	0	0	0	-	-
CCOc1ccc(C2C(C(=O)c3cccs3)=C(O)C(=O)N2CCN2CCOCC2)cc1 (centres undefined)	0	0	0	0	0	0	-	-
COC(=O)[C@@H](Cc1c[nH]c2ccccc12)NC(=O)CCC(=O)c1ccc(F)cc1	0	0	0	0	0	0	-	-
CC(=O)Nc1ccc(NC(=O)CSc2nc(N)c(NC(=O)c3ccco3)c(=O)[nH]2)cc1	0	0	0	0	0	0	-	-
CC1=CC(C)(C)N2C(=O)C(=Nc3ccc(O)cc3)c3cccc1c32	0	97	0	44	17	0	0	-	LYPLA1 confirm=0
O=C1/C(=N\S(=O)(=O)c2cccs2)C([n+]2ccc(CCCc3ccccc3)cc2)=C([O-])c2ccccc21	69	79	0	0	0	0	84	70
Cc1ccc(N(CC(=O)NCC2CCCO2)C(=O)CCC(=O)Nc2nccs2)cc1C (centres undefined)	0	0	0	0	0	0	-	-
CC(C)(C)c1cc(C(=O)N/N=C/c2ccc(-c3ccccc3[N+](=O)[O-])o2)n[nH]1	50	52	0	32	26	36	0	0	LYPLA1 confirm=0;LYPLA2 conf=0
COC(=O)CCC(=O)OC1(C)C(=O)C2=CN(C3CCCC3)C(c3ccc(OC)cc3)=CC2=C(Br)C1=O (centres undefined)	54	50	0	0	0	0	0	0
CCc1ccc(OCC(=O)N/N=C2\CC(=O)c3ccccc32)cc1	54	61	0	0	0	0	0	0
Cn1c2ccccc2c2cc(/C=N/NC(=O)c3cc(O)cc(O)c3)ccc21	0	0	0	0	0	0	-	-
O=C1C(NS(=O)(=O)c2cccs2)=C(N2CCN(c3cccc(Cl)c3)CC2)C(=O)c2ccccc21	58	50	0	0	0	0	0	56
CCn1nc(C)cc1C(=O)N1CCCC(N2CCN(c3cccc(Cl)c3)CC2)C1 (centres undefined)	0	47	0	0	0	46	0	-	LYPLA2 conf=46

From PubChem BioAssay
